{"source": "PubChem BioAssay (NCATS)", "note": "Results filed as inconclusive are left out. A call without a number means that no potency is given here. Calls of active or inactive are those of the source. Calls follow the shape of the dose curve; as a rule, active = well fitted inhibition curve with a large enough effect; inconclusive = small, poorly fitted or top-dose-only effect; inactive = flat fitted curve, though single readings scatter. Potency is read from the fitted curve at half-maximal effect."}
{"biological_target": "Voltage-gated inwardly rectifying potassium channel KCNH2 (Homo sapiens) (UniProt Q12809)", "sequence (Q12809 whole entry, looked up)": "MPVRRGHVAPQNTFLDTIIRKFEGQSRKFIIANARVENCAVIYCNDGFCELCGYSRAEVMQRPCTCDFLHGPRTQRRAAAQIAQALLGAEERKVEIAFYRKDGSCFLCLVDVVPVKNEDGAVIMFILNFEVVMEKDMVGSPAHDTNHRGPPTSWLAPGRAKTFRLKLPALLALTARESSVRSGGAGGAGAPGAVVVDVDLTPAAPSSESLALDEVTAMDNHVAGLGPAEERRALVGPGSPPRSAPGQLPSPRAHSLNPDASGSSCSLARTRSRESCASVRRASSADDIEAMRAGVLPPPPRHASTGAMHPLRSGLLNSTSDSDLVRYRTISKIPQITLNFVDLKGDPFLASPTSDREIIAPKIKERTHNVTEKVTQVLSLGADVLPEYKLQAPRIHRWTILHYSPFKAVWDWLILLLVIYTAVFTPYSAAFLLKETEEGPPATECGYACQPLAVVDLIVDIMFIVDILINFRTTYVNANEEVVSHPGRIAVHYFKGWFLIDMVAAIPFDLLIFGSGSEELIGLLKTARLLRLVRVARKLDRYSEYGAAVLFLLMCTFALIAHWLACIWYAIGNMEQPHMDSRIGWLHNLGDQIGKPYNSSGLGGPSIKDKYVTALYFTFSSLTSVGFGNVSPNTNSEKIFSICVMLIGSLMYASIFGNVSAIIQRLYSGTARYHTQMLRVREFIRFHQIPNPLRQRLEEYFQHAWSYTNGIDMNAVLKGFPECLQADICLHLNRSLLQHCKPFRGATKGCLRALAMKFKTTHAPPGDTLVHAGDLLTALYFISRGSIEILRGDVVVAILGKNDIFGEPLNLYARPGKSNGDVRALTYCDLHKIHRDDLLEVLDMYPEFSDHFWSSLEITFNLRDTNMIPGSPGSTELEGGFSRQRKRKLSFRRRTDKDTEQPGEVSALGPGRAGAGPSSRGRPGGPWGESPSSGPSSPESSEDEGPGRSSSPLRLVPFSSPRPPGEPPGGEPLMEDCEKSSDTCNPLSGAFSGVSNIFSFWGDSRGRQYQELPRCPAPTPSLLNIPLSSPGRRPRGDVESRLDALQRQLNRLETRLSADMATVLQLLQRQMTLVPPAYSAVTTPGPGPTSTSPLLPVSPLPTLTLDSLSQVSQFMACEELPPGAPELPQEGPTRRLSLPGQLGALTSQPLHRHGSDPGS", "assay": "qHTS Assay for Small Molecule Inhibitors of the Human hERG Channel Activity (AID 588834);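 also: lower thallium flux fluorescence means stronger hERG block; nearly all actives have a fitted effect of over 50% in size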", "settings": "U2OS BacMam hERG, FluxOR thallium flux fluorescence; series mostly up to 46.1 µM", "how_it_was_run": "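Measured: FluxOR fluorescence after thallium stimulation in U2OS cells transduced with hERG by baculovirus. Compounds pre-incubated around 10 min; medium Opti-MEM with 2% FCS. AC50 from Hill equation.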"}
{"smiles": "C/C(=C(\\CCOP(=O)(O)O)SC(=O)c1ccccc1)N(C=O)Cc1cnc(C)nc1N", "Potency": "inactive"}
{"smiles": "CC(=O)O[C@@]12CO[C@@H]1C[C@H](O)[C@@]1(C)C(=O)[C@H](O)C3=C(C)[C@@H](OC(=O)[C@H](O)[C@@H](NC(=O)OC(C)(C)C)c4ccccc4)C[C@@](O)([C@@H](OC(=O)c4ccccc4)[C@H]21)C3(C)C", "Potency": "inactive"}
{"smiles": "OCC(CO)N[C@H]1C[C@](O)(CO)[C@@H](O)[C@H](O)[C@H]1O", "Potency": "inactive"}
{"smiles": "CO/N=C(\\C(=O)N[C@@H]1C(=O)N2C(C(=O)O)=C(CSc3nc(=O)c(O)nn3C)CS[C@H]12)c1csc(N)n1", "Potency": "inactive"}
{"smiles": "N[C@@H](CSSC[C@H](N)C(=O)O)C(=O)O", "Potency": "inactive"}
{"smiles": "COC(=O)[C@H]1[C@H]2C[C@@H]3c4[nH]c5cc(OC)ccc5c4CCN3C[C@H]2C[C@@H](OC(=O)COc2ccc(OC)cc2)[C@@H]1OC", "Potency": "141 nM (active)"}
{"smiles": "CN(C)CCCO[C@@H]1[C@H]2OC(C)(C)O[C@H]2O[C@@H]1C(O)CO", "note": "(some centres undefined)", "Potency": "inactive"}
{"smiles": "O=C1Nc2ccc(Cl)cc2[C@@](C#CC2CC2)(C(F)(F)F)O1", "Potency": "inactive"}
{"smiles": "CC(C)(C)c1onc(OCP(=O)(O)O)c1CC(N)C(=O)O", "note": "(centres undefined)", "Potency": "inactive"}
{"smiles": "OC[C@H]1O[C@@H](O[C@@H]2[C@@H](CO)O[C@](O)(CO)[C@H]2O)[C@H](O)[C@@H](O)[C@H]1O", "Potency": "inactive"}
{"smiles": "N=c1c[n+](N2CCOCC2)[n-]o1", "Potency": "inactive"}
{"smiles": "CN1CCOC(c2ccccc2)c2ccccc2C1", "note": "(centres undefined)", "Potency": "inactive"}
{"smiles": "O=C1N=C(O)CN1/N=C/c1ccc(-c2ccc([N+](=O)[O-])cc2)o1", "Potency": "inactive"}
{"smiles": "NC(=O)c1ncn([C@@H]2O[C@H](CO)[C@@H](O)[C@H]2O)c1N", "Potency": "inactive"}
